# Pf growth 96h: P. falciparum growth inhibition at 96 hour, primary screen for plastid delayed-death inhibitors; 320,000 compounds, 6.9% hits; AID 504834; P. falciparum luciferase reporter growth, 96 h; Potency, µM (titrated, usually from 28.7 µM), inactives show at the highest dose activity change, negative = inhibition, actives largely listed as inhibitors; note: potency is the fitted concentration of half-maximal effect; % is set by controls: 0 for no effect and ±100 for the full control effect
#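 Compounds incubated with erythrocytes infected by luciferase-expressing P. falciparum (2% hematocrit, 0.05% parasitemia final) for 96 hours, 37 C in 5% CO2. Growth inhibition scored as decreased luciferase luminescence.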
# Shiga inhibitor: blocks Shiga toxin action in Vero cells. inhibition, % at 38.7 µM. 290,000 compounds, 9.2% hits. Vero cells, Shiga toxin protein synthesis inhibition reporter. AID 2315; in the data active = inhibition mostly above about 28%, no sharp cut-off; inactive = mostly below about 43%; note: 0% is about no effect
# Cycloheximide cs: counter-screen for Shiga toxin inhibitors: cycloheximide protein synthesis inhibition | cell reporter, cycloheximide protein synthesis inhibition counterscreen | max response, % | 300,000 compounds, 12% hits; in the data active = max response mostly above about 13%, no sharp cut-off; inactive = mostly below about 14%; note: read at 38.3 µM for the half of the compounds with a filed dose; 0% is about no effect
# NS1 inh: influenza NS1 inhibition; Potency, µM (titrated, usually from 46.1 µM), without a hit: top-dose activity, positive = more growth; 270,000 compounds, 0.4% hits; AID 2326; calls by dose curve; note: potency is the fitted concentration of half-maximal effect; actives are rising curves; nearly all actives have a fitted effect of over 50% in size
#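 Compounds were scored for reversing the slow growth caused by influenza A NS1 in S. cerevisiae, measured by optical density at 600 nm. Assay medium contained 2% galactose at pH 6.0; NS1-free yeast of the same strain were the positive control.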
# Pf growth 48h: P. falciparum growth inhibition at 48 hours (one generation); P. falciparum luciferase growth in erythrocytes, 48 h; Potency, µM (top dose mostly 28.7 µM), inactives show top-dose activity change, negative = inhibition, most hits filed as inhibitors; 310,000 compounds, 5.9% hits; AID 504832; note: potency is the fitted concentration of half-maximal effect; % is set by controls: 0 for no effect and ±100 for the full control effect
#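 Parasite viability was followed by luminescence of a genomically integrated firefly luciferase. Cultures held 0.1% parasitemia at 2% hematocrit (final), incubated under 5% CO2 at 37 C.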
# FBPA Giardia inh: Giardia lamblia aldolase inhibition. 290,000 compounds, 0.71% hits. Potency, µM (series often up to 59.6 µM), for the others: at the top dose activity, negative = inhibition, usual class: inhibitors. AID 2451. purified Giardia FBPA; note: potency is the fitted concentration of half-maximal effect; % is set by controls: 0 for no effect and ±100 for the full control effect; nearly all actives have a fitted effect of over 55% in size
#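 Giardia FBPA (40 nM reagent) was preincubated 10 min at RT with compound (up to 57.5 uM final), then substrate plus GAPDH/TPI/NAD/arsenate coupling system with diaphorase/resazurin was added; resorufin fluorescence (525/598 nm) was read after 20 min.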
# CLK4 cf ADPGlo: CLK4 (human) kinase inhibition, ADP-Glo confirmation | shares compounds with Pf growth 48h | recombinant Clk4, RS peptide, ADP-Glo luminescence | Potency, µM (titrated, usually from 80 µM), without a hit: at the highest dose activity, negative = inhibition, actives largely listed as inhibitors | 65 compounds, 80% hits | AID 1969
# Target sequence (Q9HAZ1 whole entry, looked up): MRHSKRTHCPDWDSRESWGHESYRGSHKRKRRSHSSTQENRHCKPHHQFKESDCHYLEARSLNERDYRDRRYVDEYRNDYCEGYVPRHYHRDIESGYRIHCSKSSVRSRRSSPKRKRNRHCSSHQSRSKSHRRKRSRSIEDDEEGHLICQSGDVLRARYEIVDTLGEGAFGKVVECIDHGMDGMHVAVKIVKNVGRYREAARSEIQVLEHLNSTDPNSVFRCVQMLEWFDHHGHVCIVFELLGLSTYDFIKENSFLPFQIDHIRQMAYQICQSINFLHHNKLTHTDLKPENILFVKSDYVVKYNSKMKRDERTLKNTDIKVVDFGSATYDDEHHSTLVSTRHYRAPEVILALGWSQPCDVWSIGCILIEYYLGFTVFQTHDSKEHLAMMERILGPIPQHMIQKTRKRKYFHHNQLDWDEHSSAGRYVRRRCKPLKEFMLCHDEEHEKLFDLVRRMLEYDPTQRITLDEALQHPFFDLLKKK
# CLK4 cf ADP-FP: confirmation of human CDC-like kinase 4 (CLK4) inhibitors | shares compounds with Pf growth 48h | recombinant Clk4, ADP Transcreener FP, RS peptide | Potency, µM (doses to about 80 µM), without a hit: at the highest dose activity, negative = inhibition, actives largely listed as inhibitors | 65 compounds, 70% hits | AID 1983
# The depositor's hits bear a star; ? = inconclusive; nt = not tested or not shown; [ ] = another dose, or the depositor's remark. A selection: hits, their analogues and other compounds. The true share with any hit is near 21%. Unless noted, calls come from the whole dose curve; as a rule, active = well fitted curve in the direction sought with a large enough effect; inconclusive = small, poorly fitted or top-dose-only effect, or another doubt; inactive = no such curve, though single readings can be large; an effect the other way counts as inactive or inconclusive.
SMILES,Pf growth 96h,Shiga inhibitor,Cycloheximide cs,NS1 inh,Pf growth 48h,FBPA Giardia inh,CLK4 cf ADPGlo,CLK4 cf ADP-FP
c1cncc(CNc2ncnc3ccc(-c4cccnc4)cc23)c1,?,nt,nt,nt,?,-22%,7.9µM*,13µM*
Cn1ccc2cc(-c3ccc4ncnc(NCc5cccs5)c4c3)ccc21,5.2µM*,nt,nt,nt,2.9µM*,nt,14µM*,?
CC[C@](C)(CN(C)C)OC(=O)c1ccccc1,?,nt,nt,nt,1%[12.8 µM],-1%[21.7 µM],nt,nt
Cc1ccc(NC(=O)Cc2nnc(SCC(=O)Nc3ccc(N4CCOCC4)cc3)n2C)cc1,-1%,-9,-1,-2%,15%,9%,nt,nt
c1nc(NCc2ccc3c(c2)OCO3)c2cc(-c3ccoc3)ccc2n1,?,nt,nt,nt,?,nt,0.71µM*,0.89µM*
COc1cccc(-c2ccc3ncnc(NCc4cccc(F)c4)c3c2)c1,3.7µM*,nt,nt,nt,6.6µM*,nt,0.63µM*,0.89µM*
Cc1nc2nc(C)c(NS(=O)(=O)c3ccc(Cl)s3)c(=O)n2[nH]1,0%,-9,-5,-1%,37%,-21%,nt,nt
c1cncc(CNc2ncnc3ccc(-c4ccc5c(c4)OCCO5)cc23)c1,4%,nt,nt,nt,17%,nt,0.4µM*,0.71µM*
O=C(O)Cn1nnc(COc2ccccc2)n1,38%,-12,-1,16%,45%,-8%,nt,nt
CCCCNC(=O)O[C@H]1C[C@@H]2CCN3C(=O)CCC(C)(C)[C@H](C1)[C@H]23,-10%,13,-3,4%,1%,-3%,nt,nt
Clc1ccccc1-c1ccc2ncnc(NCc3ccc4c(c3)OCO4)c2c1,3.7µM*,nt,nt,nt,8.3µM*,nt,?,-17%
Cn1ccc2cc(-c3ccc4ncnc(NCc5cccnc5)c4c3)ccc21,2.6µM*,nt,nt,nt,1.9µM*,nt,10µM*,14µM*
Fc1cccc(CNc2ncnc3ccc(-c4ccc5c(c4)OCO5)cc23)c1,2.9µM*,nt,nt,nt,4.1µM*,nt,0.14µM*,0.089µM*
CCOc1cc(Br)cc(/C=C2\SC(=Nc3ccccc3)NC2=O)c1O,?,22,-3,-5%,?,-10%,nt,nt
Cn1ccc2cc(-c3ccc4ncnc(NCc5cccc(F)c5)c4c3)ccc21,3.7µM*,nt,nt,nt,8.3µM*,nt,?,?
CCOc1ccc(C2(C)NC(=O)N(CCN(C)C)C2=O)cc1 (stereo unspecified),?,nt,-3,-2%,-20%,?,nt,nt
O=C(CN1C(=O)NC2(CCc3ccccc32)C1=O)c1ccc(F)c(F)c1 (stereo unspecified),9%,nt,nt,nt,-15%,nt,nt,nt
COC(=O)[C@H](Cc1ccccc1)NC(=O)C1CCN(C(=O)[C@H](C)NS(=O)(=O)c2ccc(C)cc2)CC1,?,1,2,-7%,?,nt,nt,nt
Cc1ccc2oc(-c3cccc(NC(=O)Cc4cccs4)c3)nc2c1,26%,-2,14,-10%,16%,2%,nt,nt
COc1cccc(-c2ccc3ncnc(NCc4cccc(C)c4)c3c2)c1,3.7µM*,nt,nt,nt,6.6µM*,nt,1.3µM*,1.8µM*
COc1ccc(C2COc3c(ccc(O)c3OC)C2)c(OC)c1O (stereo unspecified),nt,nt,nt,nt,nt,-17%,nt,nt
COc1ccc(CNC(=O)CCCC(=O)n2nc(C)c3ccccc32)cc1,-16%,-9,-3,-23%,20%,2%,nt,nt
Cc1ccc(O)c(NC(=S)NC(=O)/C=C/c2ccccc2)c1,0%,7,5,-11%,-20%,11%,nt,nt
c1cncc(-c2ccc3ncnc(NCc4ccc5c(c4)OCO5)c3c2)c1,?,nt,nt,nt,?,nt,7.1µM*,11µM*
Clc1cccc(-c2ccc3ncnc(NCc4cccnc4)c3c2)c1,13µM*,nt,nt,nt,?,nt,4.5µM*,?
Clc1ccccc1-c1ccc2ncnc(NCc3cccnc3)c2c1,?,nt,nt,nt,-5%,1%,13µM*,?

# From PubChem BioAssay
